Measured values reported in PubChem BioAssay AID1159580 (chemical genetic matrix, 2015).
The campaign covered roughly 5,500 compounds. About 2,000 (36%) were called active. Inconclusive results (about 18%) are left out. Rule as the data show it: active = normalized growth mostly below about 0.91 (no sharp cut-off); inconclusive = no clear call, values can overlap the other calls; inactive = mostly above about 0.92. This is one part of the list.

Assay: chemical genetic growth profiling, strain panel (AID 1159580);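 also: tested at 20 µM; growth read once vehicle control cultures reached saturation at 30 °C; 1 = growth at the plate median or of vehicle wells; lower values mean less growth of the strain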
Settings: growth OD

Measured: normalized growth

CCCCOc1ccc(C(=O)CCN2CCCCC2)cc1
active: S. cerevisiae deletion strains, locus YJR066W, strain TOR1, hits give low values 0.67 | S. cerevisiae deletion strains, locus YJR075W, strain HOC1, hits give low values 0.66 | S. cerevisiae deletion strains, locus YKR001C, strain vps1, hits give low values 0.559 | S. cerevisiae deletion strains, locus YLL001W, strain dnm1, hits give low values 0.428 | S. cerevisiae deletion strains, locus YLR027C, strain aat2, hits give low values 0.888 | S. cerevisiae deletion strains, locus YLR039C, strain RIC1, hits give low values 0.426 | S. cerevisiae deletion strains, locus YLR058C, strain SHM2, hits give low values 0.85 | S. cerevisiae deletion strains, locus YLR102C, strain apc9, hits give low values 0.0845 | S. cerevisiae deletion strains, locus YLR262C, strain YPT6 (second series), hits give low values 0.662 | S. cerevisiae deletion strains, locus YLR262C, strain YPT6, hits give low values 0.523 | S. cerevisiae deletion strains, locus YLR268W, strain sec22, hits give low values 0.244 | S. cerevisiae deletion strains, locus YLR320W, strain mms22, hits give low values 0.565 | S. cerevisiae deletion strains, locus YLR330W, strain CHS5, hits give low values 0.0853 | S. cerevisiae deletion strains, locus YLR342W, strain FKS1 (second series), hits give low values 0.432 | S. cerevisiae deletion strains, locus YLR370C, strain arc18, hits give low values 0.85 | S. cerevisiae deletion strains, locus YLR371W, strain rom2, hits give low values 0.0987 | S. cerevisiae deletion strains, locus YLR418C, strain cdc73, hits give low values 0.267 | S. cerevisiae deletion strains, locus YML016C, strain PPZ1, hits give low values 0.17 | S. cerevisiae deletion strains, locus YML032C, strain rad52, hits give low values 0.748 | S. cerevisiae deletion strains, locus YML124C, strain tub3, hits give low values 0.552 | S. cerevisiae deletion strains, locus YMR058W, strain fet3, hits give low values 0.731 | S. cerevisiae deletion strains, locus YMR078C, strain ctf18, hits give low values 0.138 | S. cerevisiae deletion strains, locus YMR205C, strain PFK2, hits give low values 0.875 | S. cerevisiae deletion strains, locus YMR223W, strain ubp8, hits give low values 0.16 | S. cerevisiae deletion strains, locus YNL067W, strain RPL9B, hits give low values 0.589 | S. cerevisiae deletion strains, locus YNL071W, strain lat1, hits give low values 0.567 | S. cerevisiae deletion strains, locus YNL153C, strain GIM3, hits give low values 0.839 | S. cerevisiae deletion strains, locus YNL183C, strain NPR1, hits give low values 0.435 | S. cerevisiae deletion strains, locus YNL233W, strain BNI4, hits give low values 0.167 | S. cerevisiae deletion strains, locus YNL248C, strain rpa49, hits give low values 0.645 | S. cerevisiae deletion strains, locus YNL307C, strain MCK1, hits give low values 0.0713 | S. cerevisiae deletion strains, locus YNR049C, strain mso1, hits give low values 0.693 | S. cerevisiae deletion strains, locus YNR052C, strain pop2, hits give low values 0.864 | S. cerevisiae deletion strains, locus YOL006C, strain TOP1, hits give low values 0.248 | S. cerevisiae deletion strains, locus YOR001W, strain rrp6, hits give low values 0.833 | S. cerevisiae deletion strains, locus YOR061W, strain CKA2, hits give low values 0.691 | S. cerevisiae deletion strains, locus YOR069W, strain VPS5, hits give low values 0.558 | S. cerevisiae deletion strains, locus YOR136W, strain idh2, hits give low values 0.0967 | S. cerevisiae deletion strains, locus YOR184W, strain ser1, hits give low values 0.161 | S. cerevisiae deletion strains, locus YOR270C, strain vph1, hits give low values 0.275 | S. cerevisiae deletion strains, locus YOR316C, strain cot1, hits give low values 0.0893 | S. cerevisiae deletion strains, locus YPL051W, strain arl3, hits give low values 0.894 | S. cerevisiae deletion strains, locus YPL055C, strain LGE1, hits give low values 0.683 | S. cerevisiae deletion strains, locus YPL078C, strain atp4, hits give low values 0.507 | S. cerevisiae deletion strains, locus YPL241C, strain CIN2, hits give low values 0.882 | S. cerevisiae deletion strains, locus YPR119W, strain clb2, hits give low values 0.0832 | S. cerevisiae deletion strains, locus YPR163C, strain tif3, hits give low values 0.23 | S. cerevisiae deletion strains, locus YPR167C, strain met16, hits give low values 0.206 | S. cerevisiae deletion strains, strain wtn01, hits give low values 0.372 | S. cerevisiae strains, strain wild type, hits give low values 0.647
inactive: S. cerevisiae deletion strains, locus YKL009W, strain mrt4, hits give low values 0.902 | S. cerevisiae deletion strains, locus YKL068W, hits give low values 0.994 | S. cerevisiae deletion strains, locus YKL085W, strain MDH1 (second series), hits give low values 0.973 | S. cerevisiae deletion strains, locus YKL085W, strain MDH1, hits give low values 0.973 | S. cerevisiae deletion strains, locus YKL160W, strain elf1, hits give low values 0.918 | S. cerevisiae deletion strains, locus YKR026C, strain gcn3, hits give low values 0.996 | S. cerevisiae deletion strains, locus YKR091W, strain srl3, hits give low values 0.999 | S. cerevisiae deletion strains, locus YLL026W, hits give low values 0.948 | S. cerevisiae deletion strains, locus YLL041C, strain sdh2, hits give low values 0.981 | S. cerevisiae deletion strains, locus YLR113W, strain HOG1, hits give low values 1.03 | S. cerevisiae deletion strains, locus YLR221C, strain rsa3, hits give low values 0.952 | S. cerevisiae deletion strains, locus YLR258W, strain gsy2, hits give low values 0.95 | S. cerevisiae deletion strains, locus YLR342W, strain FKS1, hits give low values 0.985 | S. cerevisiae deletion strains, locus YLR357W, strain rsc2, hits give low values 1.03 | S. cerevisiae deletion strains, locus YLR384C, strain iki3, hits give low values 0.976 | S. cerevisiae deletion strains, locus YML120C, strain ndi1, hits give low values 0.973 | S. cerevisiae deletion strains, locus YMR125W, strain sto1, hits give low values 0.927 | S. cerevisiae deletion strains, locus YMR129W, hits give low values 0.99 | S. cerevisiae deletion strains, locus YMR231W, strain pep5, hits give low values 0.972 | S. cerevisiae deletion strains, locus YMR263W, strain SAP30, hits give low values 0.916 | S. cerevisiae deletion strains, locus YMR307W, strain GAS1, hits give low values 0.727 | S. cerevisiae deletion strains, locus YNL209W, strain ssb2, hits give low values 0.981 | S. cerevisiae deletion strains, locus YNL250W, strain rad50, hits give low values 0.986 | S. cerevisiae deletion strains, locus YNL271C, strain bni1, hits give low values 0.94 | S. cerevisiae deletion strains, locus YNL298W, strain CLA4, hits give low values 0.96 | S. cerevisiae deletion strains, locus YNL322C, strain KRE1 (second series), hits give low values 1.03 | S. cerevisiae deletion strains, locus YOL012C, strain htz1 0.354 | S. cerevisiae deletion strains, locus YOL147C, strain pex11, hits give low values 0.965 | S. cerevisiae deletion strains, locus YOR070C, strain gyp1, hits give low values 0.938 | S. cerevisiae deletion strains, locus YOR080W, strain dia2, hits give low values 0.975 | S. cerevisiae deletion strains, locus YOR083W, strain WHI5, hits give low values 0.952 | S. cerevisiae deletion strains, locus YOR106W, strain vam3, hits give low values 0.97 | S. cerevisiae deletion strains, locus YOR144C, strain elg1, hits give low values 0.994 | S. cerevisiae deletion strains, locus YOR231W, strain MKK1, hits give low values 1.03 | S. cerevisiae deletion strains, locus YOR265W, strain rbl2, hits give low values 0.968 | S. cerevisiae deletion strains, locus YOR290C, strain snf2, hits give low values 0.882 | S. cerevisiae deletion strains, locus YPL106C, strain sse1, hits give low values 1.1 | S. cerevisiae deletion strains, locus YPL240C, strain hsp82, hits give low values 1 | S. cerevisiae deletion strains, locus YPL256C, strain CLN2, hits give low values 1.01 | S. cerevisiae deletion strains, locus YPR141C, strain kar3, hits give low values 0.981
